Results: the antibiotic and cytotoxicity screens of Wong et al. (2023)
Hit rate of the full screen: of about 39,000 compounds, about 1,500 (3.8%) were called active. The sample holds actives, similar compounds and a random draw of the others, so the mix is not that of the screen.

System: HSkMC (human skeletal muscle cells)
Test: cytotoxicity call (relative viability < 0.9)
Conditions: 10 µM

| SMILES | cytotoxicity call |
| --- | --- |
| O=C(C[C@H]1C[C@H]2c3cc(NC(=O)c4ccc5c(c4)OCO5)ccc3O[C@H]2[C@@H](CO)O1)NCc1cccnc1 | inactive |
| Cc1cccc(S(=O)(=O)N2C[C@H](O)COC[C@H]3O[C@@H](CC(=O)NCCCN4CCOCC4)CC[C@@H]32)c1 | inactive |
| C[C@H](CO)N1C[C@H](C)[C@H](CN(C)C(=O)Nc2ccccc2)Oc2c(NC(=O)C3CCOCC3)cccc2C1=O | inactive |
| C[C@@H]1CN([C@@H](C)CO)C(=O)Cc2cc(NC(=O)Nc3ccc(C(F)(F)F)cc3)ccc2O[C@H]1CN(C)C(=O)NC1CCCCC1 | inactive |
| C[C@H]1CN([C@@H](C)CO)C(=O)Cc2cc(NC(=O)Nc3ccc(C(F)(F)F)cc3)ccc2O[C@@H]1CN(C)Cc1ccc(-c2ccccc2)cc1 | active |
| S=C(c1cccs1)N1CCCC1 | inactive |
| C[C@@H]1CN([C@@H](C)CO)C(=O)Cc2cc(NC(=O)Nc3ccccc3)ccc2O[C@H]1CN(C)Cc1ccc(Oc2ccccc2)cc1 | inactive |
| C[C@@H]1CN([C@@H](C)CO)C(=O)c2cccc(NC(=O)Nc3ccc(F)cc3)c2O[C@H]1CN(C)Cc1ccc(Cl)c(Cl)c1 | inactive |
| C[C@H]1CCCCO[C@H](CN(C)Cc2ccc(Cl)c(Cl)c2)[C@@H](C)CN([C@@H](C)CO)C(=O)c2cc(NC(=O)NC3CCCCC3)ccc2O1 | active |
| O=C(CCCCCNC(=O)OCCCCO[C@H]1C[C@@H](c2ccc(C(F)(F)F)cc2)C=C(C(=O)N2CCN(Cc3ccccc3)CC2)O1)NO | inactive |
| COc1ccc(S(=O)(=O)Nc2ccc3c(c2)CC(=O)N([C@@H](C)CO)C[C@H](C)[C@H](CN(C)Cc2ccc(Oc4ccccc4)cc2)O3)cc1 | active |
| C[C@H]1CCCCO[C@H](CN(C)C(=O)Nc2cccc3ccccc23)[C@@H](C)CN([C@@H](C)CO)C(=O)c2cc(N(C)C)ccc2O1 | inactive |
| O=C1CN(S(=O)(=O)Cc2ccccc2)C[C@H]2[C@H](c3ccc(C#Cc4cccc(F)c4)cc3)[C@@H](CO)N12 | inactive |
| C/C=C(/C)C(=O)O[C@@H]1[C@H](OC(C)=O)[C@]2(CO)[C@H](O)C[C@]3(C)C(=CC[C@H]4[C@@]5(C)CC[C@H](O[C@@H]6O[C@H](C(=O)O)[C@@H](O[C@@H]7O[C@H](CO)[C@@H](O)[C@H](O)[C@H]7O)[C@H](O)[C@H]6O[C@@H]6O[C@H](CO)[C@@H](O)[C@H](O)[C@H]6O)[C@](C)(CO)[C@@H]5CC[C@]43C)[C@@H]2CC1(C)C | inactive |
| CCn1cc(-c2ccnc3[nH]c(-c4cccc(CN(C)C)c4)cc23)c(-c2ccc(NC(=O)N(C)C)cc2)n1 | active |
| C[C@H](CO)N1C[C@H](C)[C@H](CN(C)Cc2cccc(C(F)(F)F)c2)Oc2ncc(/C=C/c3ccccc3)cc2C1=O | active |
| COCC(=O)N[C@@H]1C[C@H](CO)[C@H](O)C1 | inactive |
| COC1C=COC2(C)Oc3c(C)c(O)c4c(O)c(c5c(nc6cc(C)ccn65)c4c3C2=O)NC(=O)C(C)=CC=CC(C)C(O)C(C)C(O)C(C)C(OC(C)=O)C1C (stereo not drawn) | inactive |
| COc1ccc(CN(C)C[C@@H]2OCCCC[C@@H](C)Oc3ccc(NS(=O)(=O)c4ccc(OC)cc4)cc3C(=O)N([C@H](C)CO)C[C@@H]2C)cc1 | inactive |
| Cc1noc(C)c1NC(=O)Nc1cccc2c1O[C@@H](CN(C)S(C)(=O)=O)[C@H](C)CN([C@@H](C)CO)C2=O | inactive |

| SMILES | cytotoxicity call |
| --- | --- |
| C[C@H](CO)N1C[C@H](C)[C@@H](CN(C)S(=O)(=O)c2ccc(Oc3ccccc3)cc2)OCc2cnnn2CCCC1=O | inactive |
| COc1ccc(NC(=O)N(C)C[C@H]2OCCCC[C@@H](C)Oc3ccc(NS(=O)(=O)c4ccc(F)cc4)cc3C(=O)N([C@@H](C)CO)C[C@H]2C)cc1 | inactive |
| C[C@@H]1CCCCO[C@H](CN(C)C(=O)Nc2ccc(F)cc2)[C@H](C)CN([C@@H](C)CO)C(=O)c2cc(NC(=O)CCCN(C)C)ccc2O1 | inactive |
| C[C@@H]1CCCCO[C@H](CN(C)Cc2ccc(Cl)c(Cl)c2)[C@H](C)CN([C@@H](C)CO)C(=O)c2cc(NC(=O)Cc3ccccc3)ccc2O1 | inactive |
| COc1ccc([Si](C)(C)[C@@H]2[C@@H](CCn3cc([C@H](O)c4ccccc4)nn3)O[C@]3(C(=O)N(c4ccccc4)c4ccccc43)[C@H]2C)cc1 | inactive |
| CO[C@@H]1CN(C)C(=O)c2ccc(NC(=O)C3CC3)cc2OC[C@H](C)N(C(=O)CN2CCOCC2)C[C@@H]1C | inactive |
| CCCn1c(=O)[nH]c(=O)c2[nH]cnc21 | inactive |
| CCOC(=O)c1c(CNCCN(CC)CC)n(-c2ccccc2)c2cc(Br)c(OC)cc12 | inactive |
| O=C(C[C@H]1CC[C@H]2NC[C@@H](O)COC[C@@H]2O1)NCCN1CCCCC1 | inactive |
| C[C@@H]1CN([C@H](C)CO)C(=O)c2cc(N(C)C)ccc2O[C@@H](C)CCCCO[C@@H]1CN(C)S(=O)(=O)c1cn(C)cn1 | inactive |
| CC(C)NC(=O)Nc1ccc2c(c1)C(=O)N([C@H](C)CO)C[C@H](C)[C@@H](CN(C)S(=O)(=O)c1ccc(F)cc1)O2 | inactive |
| COC(=O)[C@@H](NC(=O)Cn1cc(COc2ccccc2/C=C(C)/C=C/C(=O)NO)nn1)c1ccccc1 | inactive |
| C[C@@H]1CN([C@@H](C)CO)C(=O)Cc2cc(NC(=O)Nc3ccc(C(F)(F)F)cc3)ccc2O[C@@H]1CN(C)Cc1ccc2c(c1)OCO2 | active |
| O=C1[C@H]2C=NN[C@@H]2C(=O)N1Cc1ccccc1 | inactive |
| Nc1ccccc1C(=O)N1CCOCC1 | inactive |
| OC[C@@H]1CC[C@@H]2O[C@H](CCc3ccc(C#Cc4ccccc4)cc3)[C@@H](n3cc(-c4ccccc4)nn3)C[C@@H]2O1 | active |
| CO[C@H]1CN(C)C(=O)c2cc(NS(=O)(=O)c3cn(C)cn3)ccc2OC[C@@H](C)N(Cc2cccc(F)c2)C[C@H]1C | inactive |
| C[C@@H]1CN([C@H](C)CO)C(=O)c2cc(NC(=O)Nc3ccc(C(F)(F)F)cc3)ccc2O[C@@H](C)CCCCO[C@H]1CN(C)S(=O)(=O)c1ccc(F)cc1 | inactive |
| Cc1c(/C=N/c2ccc(C(C)C)cc2)sc2ccccc12 | inactive |
| C=CCC[C@H](Cc1ccc(F)cc1)C(=O)OC[C@H](Cc1c[nH]c2ccccc12)NC(=O)[C@H](CC=C)CC(=O)N(CCO)Cc1ccccc1 | inactive |

| SMILES | cytotoxicity call |
| --- | --- |
| C[C@@H](O)Cn1cnc2c1c(=O)n(C)c(=O)n2C | inactive |
| C[C@H](CO)N1C[C@H](C)[C@H](CN(C)C(=O)Nc2ccc3c(c2)OCO3)OCCCC[C@H](C)Oc2ccc(NS(=O)(=O)c3ccccc3)cc2C1=O | inactive |
| C[C@@H]1CN([C@@H](C)CO)C(=O)Cc2cc(NS(=O)(=O)c3cn(C)cn3)ccc2O[C@H]1CN(C)C(=O)Nc1ccccc1 | inactive |
| COc1ccc(S(=O)(=O)Nc2ccc3c(c2)CC(=O)N([C@H](C)CO)C[C@H](C)[C@H](CN(C)Cc2ccc(-c4ccccc4)cc2)O3)cc1 | inactive |
| COc1ccc(C#Cc2cccc(-c3nc(C(=O)N4CCN(Cc5ccccc5)CC4)cc4c3[C@H](CCO)N(S(=O)C(C)(C)C)C4)c2)cc1OC (stereo partly drawn) | inactive |
| CC(C)(C)OC(=O)NCCOCCOCCOc1ccc(N(C(=O)CCl)[C@@H](C(=O)NCCc2ccccc2)c2cccs2)cc1Cl | active |
| C[C@H](CO)N1C[C@H](C)[C@@H](CN(C)S(=O)(=O)c2cn(C)cn2)Oc2ccc(NS(=O)(=O)c3ccc(Cl)cc3)cc2CC1=O | inactive |
| COc1ccc(NC(=O)Nc2cccc3c2O[C@@H](CN(C)Cc2ccc(Oc4ccccc4)cc2)[C@@H](C)CN([C@H](C)CO)C3=O)cc1 | active |
| C[C@@H]1CN([C@H](C)CO)C(=O)Cc2cc(NC(=O)Nc3ccc(C(F)(F)F)cc3)ccc2O[C@@H]1CN(C)Cc1ccc(-c2ccccc2)cc1 | active |
| CCC(=O)N1CCN(c2ccc(-n3c(=O)ccc4cnc5ccc(-c6cnc7ccccc7c6)cc5c43)cc2C(F)(F)F)CC1 | active |
| COc1ccc([Si](C)(C)[C@H]2[C@H](CCO)O[C@@]3(C(=O)N(Cc4cccc(N5C(=O)c6cccc7cccc5c67)c4)c4ccccc43)[C@@H]2C)cc1 | inactive |
| CN(C)c1nc(SCCO)nc(N(C)C)n1 | inactive |
| C[C@@H]1CCCCO[C@H](CN(C)Cc2ccc(C(F)(F)F)cc2)[C@H](C)CN([C@H](C)CO)C(=O)c2cc(NC(=O)c3ccccc3)ccc2O1 | inactive |
| C[C@@H]1CN([C@H](C)CO)C(=O)Cc2cc(NC(=O)CCCCCC(=O)Nc3ccccc3N)ccc2O[C@@H]1CN(C)Cc1ccc(C(F)(F)F)cc1 | active |
| COc1ccc(CN(C)C[C@@H]2Oc3ccc(NS(=O)(=O)c4cn(C)cn4)cc3CC(=O)N([C@H](C)CO)C[C@H]2C)cc1 | inactive |
| COc1ccc2c3c(n(c2c1)C)[C@H](CO)N(CC1CCOCC1)C[C@]13CCN(CC1)C(=O)c1cnccn1 | inactive |
| C[C@H](O)C#Cc1ccc2c(c1)O[C@H](CN(C)C(=O)Nc1ccccc1)[C@@H](C)CN([C@H](C)CO)S2(=O)=O | inactive |
| C[C@@H]1CCCCO[C@@H](CN(C)CC2CC2)[C@H](C)CN([C@@H](C)CO)C(=O)c2cc(NC(=O)Nc3cccc4ccccc34)ccc2O1 | inactive |
